The whole screen tested about 4,100 compounds, of which about 1,600 (39%) were called active. Roughly 25% stayed inconclusive and do not appear here. The list shows a part of the results. A number with no mark means an inactive call. Calls follow the shape of the dose curve; as a rule, active = well fitted inhibition curve with a large enough effect; inconclusive = small, poorly fitted or top-dose-only effect; inactive = no such curve, though single readings can be large or run the other way.
Test: qHTS Validation assay for Inhibitors of Plasmodium falciparum Dd2 growth in vitro; also: nearly all actives have a fitted effect of over 70% in size
Settings: P. falciparum Dd2 in RBCs, SYBR Green growth, 72 h; series mostly up to 28.7 µM; activity change, negative = inhibition: at the top concentration
Summary of the method: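 P. falciparum Dd2-infected red blood cells (2.5% hematocrit, 0.3% parasitemia) grown 72 h at 37 °C under 5% O2 with compounds in a titration, 29 uM to 0.5 nM final. Growth read as SYBR Green-1 fluorescence after ~16 h lysis; artesunate 300 nM as positive control.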
% is scaled to controls: 0 for no effect and ±100 for the full control effect; potency is read from the fitted curve at half-maximal effect.

Structure (SMILES) | Potency | activity change, negative = inhibition
CC1=C(C(=O)Nc2ccc(C)cc2C)C(c2ccc([N+](=O)[O-])cc2)n2ncc(C(=O)Nc3ccc(F)cc3)c2N1 (centres undefined) | 2.99 µM (active) | –
CCC(=O)C1=C(c2ccccc2)N(C(=O)CC)n2c(nnc2-c2ccccc2)S1 | 5.96 µM (active) | –
CCOC(=O)c1ccc(NC(=O)c2ccco2)cc1 | – | -29.1%
CC(=O)N(C)C1=C(N2CCOCC2)C(=O)c2ccccc2C1=O | 0.842 µM (active) | –
OC1CCN(c2cc(N3CCOC(c4ccc(F)cc4)C3)ncn2)CC1 (centres undefined) | – | 23.8%
CCCC(=O)NC(c1ccc(C(C)C)cc1)c1ccc2cccnc2c1O (centres undefined) | 13.3 µM (active) | –
CCOC(=O)C1(Cc2ccc(Cl)cc2)CCN(Cc2ccc(OC)cc2O)CC1 | 0.188 µM (active) | –
COc1ccc(CNC(=O)N[C@@H]2CN(c3ccncn3)C[C@H]2CN(C)C)cc1 | – | 20.7%
O=C(c1cnn2c(C(F)F)cc(-c3ccccc3)nc12)N1CCCCC1c1cccnc1 (centres undefined) | 8.41 µM (active) | –
Cc1nc(-c2ccccc2)n(CC(=O)Nc2ccc(Cl)cc2)c(=O)c1CCO | 16.8 µM (active) | –
N=c1ccn(Cc2ccc(Cl)c(Cl)c2)cc1 | 6.68 µM (active) | –
CCCc1noc(-c2ccn3c(CNC(=O)c4cccc(Cl)c4)nnc3c2)n1 | – | -6.54%
CN(C)CCCNc1c2ccccc2nc2ccccc12 | 4.22 µM (active) | –
CC(C)(C)c1ccc(C(=O)N2CCC3(C2)NC(=O)N(Cc2ccc(Cl)cc2)C3=O)cc1 (centres undefined) | – | 14.4%
COc1ccccc1-c1nnc2n1C(C(=O)NCCc1ccc(Cl)cc1)CC2 (centres undefined) | 3.35 µM (active) | –
CN1C(=O)CC(C(=O)O)C12CCN(Cc1cccc(C(=O)O)n1)CC2 (centres undefined) | – | 37.6%
CCN(CC)CCN1C(=O)c2ccccc2NC1c1ccc(C)cc1 (centres undefined) | 2.99 µM (active) | –
O=C(CCn1c(=O)c2cccn2c2cccnc21)NCc1ccc(F)cc1 | – | 3.25%
Cc1nn(-c2ccc(C(C)C)cc2)c(C)c1[C@@H]1C=C[C@@H](NCc2ccccc2)C1 | 21.7 µM (active) | –
COc1ccc(-c2cc(C[C@@H]3CC[C@H](O)[C@@H](CNCc4ccccc4OC)O3)no2)cc1 | 3.44 µM (active) | –
Cc1cccc(CN2CCCC(O)(CNCc3ncccc3C)C2=O)c1 (centres undefined) | 16.8 µM (active) | –
c1ccc(CCc2nc3nccc(-c4ccc5c(c4)OCCCO5)n3n2)cc1 | – | -24.7%
O=c1c2cc3c(cc2nc2sc(Nc4ccc(F)cc4F)nn12)OCO3 | – | 20.7%
CCCc1nc2ccc(NC(=O)c3cccs3)cc2c(=O)n1Cc1ccc(Cl)cc1 | 8.41 µM (active) | –

Source: PubChem BioAssay AID1347416 (National Center for Advancing Translational Sciences (NCATS), 2020)
